The target in the experiment is Endoplasmic reticulum aminopeptidase 2 (Homo sapiens) (UniProt Q6P179). The experiment can be described thus: ERAP2 aminopeptidase inhibitors, dose response, selectivity assay for selective ERAP1 modulator project, biochemical, fluorescence plate reader, cherry-picked, set 2 (AID 743320). The conditions noted are these: recombinant ERAP2, Arg-AMC fluorescence, 1 h; series mostly up to 11 µM.

Measured potencies and affinities stand elsewhere. The source made the active and inactive calls.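 How the source made its calls: active means signal drop whose fitted half-maximal potency is at most twice the top valid dose tested; inconclusive means flat curve inhibiting 30 to 70 percent, or a poor fit; inactive means the rest.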

Endoplasmic reticulum aminopeptidase 2 (Homo sapiens), sequence (Q6P179 whole entry, looked up): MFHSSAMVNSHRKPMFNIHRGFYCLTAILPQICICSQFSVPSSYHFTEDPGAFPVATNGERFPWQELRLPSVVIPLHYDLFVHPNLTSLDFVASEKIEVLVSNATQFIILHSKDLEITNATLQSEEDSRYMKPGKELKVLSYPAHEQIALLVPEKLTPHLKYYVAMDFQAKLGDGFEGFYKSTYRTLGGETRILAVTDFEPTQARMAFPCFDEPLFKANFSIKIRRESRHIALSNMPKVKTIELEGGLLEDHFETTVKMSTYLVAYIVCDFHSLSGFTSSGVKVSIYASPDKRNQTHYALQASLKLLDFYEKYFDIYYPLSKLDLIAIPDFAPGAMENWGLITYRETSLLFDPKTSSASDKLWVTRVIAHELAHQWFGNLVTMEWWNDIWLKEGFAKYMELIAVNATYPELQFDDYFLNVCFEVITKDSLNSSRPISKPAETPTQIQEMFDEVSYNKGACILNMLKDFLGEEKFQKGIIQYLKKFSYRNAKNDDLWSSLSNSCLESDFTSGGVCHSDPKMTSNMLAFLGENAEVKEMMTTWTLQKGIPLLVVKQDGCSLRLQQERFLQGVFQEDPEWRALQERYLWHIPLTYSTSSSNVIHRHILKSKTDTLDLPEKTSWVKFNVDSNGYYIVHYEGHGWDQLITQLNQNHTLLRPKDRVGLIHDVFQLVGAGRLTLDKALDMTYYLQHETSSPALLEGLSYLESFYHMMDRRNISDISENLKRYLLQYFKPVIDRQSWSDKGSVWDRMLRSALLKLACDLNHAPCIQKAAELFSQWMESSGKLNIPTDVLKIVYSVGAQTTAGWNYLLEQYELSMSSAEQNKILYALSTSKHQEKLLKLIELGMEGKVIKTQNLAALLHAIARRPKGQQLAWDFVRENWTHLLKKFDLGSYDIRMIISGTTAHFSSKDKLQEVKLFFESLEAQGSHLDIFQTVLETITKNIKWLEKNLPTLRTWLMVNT

`Cc1c(O)ccc2c(CN3CCN(Cc4ccccc4)CC3)cc(=O)oc12`: the result was inactive.
The result for `COc1ccc(CN(C)C[C@H]2OCCCC[C@@H](C)Oc3ccc(NS(=O)(=O)c4cccs4)cc3C(=O)N([C@@H](C)CO)C[C@@H]2C)cc1` reads “inactive”.
On to `CCC(=O)N(C)C[C@H]1Oc2ncc(C#Cc3ccncc3)cc2C(=O)N([C@H](C)CO)C[C@H]1C`, for which the outcome was inactive.
The value for `C[C@H]1CN([C@@H](C)CO)C(=O)c2cccc(NC(=O)Nc3ccc(F)cc3)c2O[C@@H]1CN(C)C(=O)Nc1ccc2c(c1)OCO2` was “inactive”; that for `C[C@@H]1CN([C@H](C)CO)C(=O)c2cc(NC(=O)Nc3ccc(F)cc3)ccc2O[C@H]1CN(C)Cc1ccc(C(=O)O)cc1` was “inactive”.
Take `C[C@@H]1CCCCO[C@H](CN(C)Cc2ccc(C(=O)O)cc2)[C@H](C)CN([C@@H](C)CO)C(=O)c2cc(NC(=O)Nc3ccc(C(F)(F)F)cc3)ccc2O1`: the result was inactive.
For `CCCCc1cc(=O)oc2cc(O)ccc12`, the outcome was inactive.
The value for `Cc1noc(C)c1NC(=O)N(C)C[C@@H]1Oc2c(NC(=O)Nc3ccc(F)cc3)cccc2C(=O)N([C@H](C)CO)C[C@@H]1C` was “inactive”; that for `O=C(C[C@@H]1CC[C@@H]2[C@H](COC[C@H](O)CN2C(=O)Nc2cccc(Cl)c2)O1)N1CCCCC1` was “inactive”.
As to `C[C@@H]1CN([C@H](C)CO)C(=O)c2cccc(NC(=O)Nc3ccccc3)c2O[C@@H]1CN(C)Cc1ccc(C(=O)O)cc1`, the outcome was inactive.
Take `COc1ccc(CN(C)C[C@@H]2OCCCC[C@H](C)Oc3ccc(NS(=O)(=O)c4cccs4)cc3C(=O)N([C@H](C)CO)C[C@@H]2C)cc1`: the result was inactive.
With `C[C@@H]1CCCCO[C@@H](CN(C)Cc2ccc3c(c2)OCO3)[C@@H](C)CN([C@@H](C)CO)C(=O)c2cc(NS(=O)(=O)c3ccccc3)ccc2O1`, the outcome was inactive.
For `C[C@@H]1CCCCO[C@@H](CN(C)C)[C@H](C)CN([C@@H](C)CO)C(=O)c2cc(NC(=O)Nc3ccc(C(F)(F)F)cc3)ccc2O1`, the result was inactive.
Take `COc1ccc(CN(C)C[C@@H]2OCCCC[C@H](C)Oc3ccc(NS(=O)(=O)c4cccs4)cc3C(=O)N([C@@H](C)CO)C[C@@H]2C)cc1`: the result was inactive.
As to `COc1ccc(CN(C)C[C@@H]2OCCCC[C@@H](C)Oc3ccc(NS(=O)(=O)c4cccs4)cc3C(=O)N([C@H](C)CO)C[C@@H]2C)cc1`, the result was inactive.
Take `COc1cc2cc(C(=O)N3CCN(Cc4ccc5c(c4)OCO5)CC3)c(=O)oc2cc1OC`: the result was inactive.
The result for `COc1ccc(CN(C)C[C@@H]2OCCCC[C@@H](C)Oc3ccc(NS(=O)(=O)c4cccs4)cc3C(=O)N([C@H](C)CO)C[C@H]2C)cc1` reads “inactive”.
Regarding `C[C@H](CO)N1C[C@H](C)[C@H](CN(C)CC2CCCCC2)Oc2c(NC(=O)Nc3ccc(C(F)(F)F)cc3)cccc2C1=O`, the outcome was inactive.
With `Cc1noc(C)c1S(=O)(=O)N(C)C[C@@H]1OCCCC[C@@H](C)Oc2ccc(NS(=O)(=O)c3cccs3)cc2C(=O)N([C@@H](C)CO)C[C@@H]1C`, the outcome was inactive.
As to `CCCNC(=O)C[C@@H]1CC[C@@H]2[C@H](COC[C@H](O)CN2C(=O)Nc2cccc(Cl)c2)O1`, the result was inactive.

(Values after PubChem BioAssay AID743320 (Broad Institute, 2014).)
